From the supplement of paper PMC6555819

Assays:
Experiment in all cases: PBM binding z-score (relative to random genomic background probes); higher = stronger binding; sequences stand for … in GC…GCGATTGACAGCGTAGAATGAAGG
[1] = test system: PPARg:RXRa DBDmut IVT, anti-RXR (DBD mutation: RXRa K156A/R161A, NR concentration 270 nM, RXRa partner concentration 90 nM)
Outline: (§1)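 Scanned fluorescence from custom Agilent 4×180K protein-binding microarrays was regression-normalized. Binding z-scores use random background probes as reference. Ligand-free nuclear receptor dimers were incubated on the arrays for 1 h and detected with antibodies against each partner (one per run).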

[2] = test system: PPARg:RXRa IVT, anti-PPARg (NR concentration 270 nM, RXRa partner concentration 90 nM)
Outline: as §1

[3] = test system: PPARg DBDmut:RXRa IVT, anti-PPARg (DBD mutation: PPARg1 K132A/R137A, NR concentration 270 nM, RXRa partner concentration 90 nM)
Outline: as §1

[4] = test system: PPARg DBDmut IVT, anti-PPARg (DBD mutation: PPARg1 K132A/R137A, NR concentration 270 nM)
Outline: as §1

[5] = test system: PPARg homodimer (NR concentration 180 nM)
Outline: as §1

[6] = test system: PXR:RXRa (NR concentration 270 nM, RXRa partner concentration 90 nM)
Outline: as §1

[7] = test system: PXR homodimer (NR concentration 270 nM)
Outline: as §1

[8] = test system: RARa:RXR (NR concentration 270 nM, RXRa partner concentration 90 nM)
Outline: as §1

[9] = test system: RARa homodimer (NR concentration 270 nM)
Outline: as §1

[10] = test system: RARb:RXRa (NR concentration 270 nM, RXRa partner concentration 90 nM)
Outline: as §1

[11] = test system: RARb homodimer (NR concentration 270 nM)
Outline: as §1

[12] = test system: RARg:RXRa (NR concentration 270 nM, RXRa partner concentration 90 nM)
Outline: as §1

[13] = test system: RARg homodimer (NR concentration 270 nM)
Outline: as §1

[14] = test system: RXRa DBDmut IVT, anti-RXR (DBD mutation: RXRa K156A/R161A, NR concentration 90 nM)
Outline: as §1

[15] = test system: RXRa homodimer (NR concentration 180 nM)
Outline: as §1

[16] = test system: THRa:RXRa (NR concentration 90 nM, RXRa partner concentration 90 nM)
Outline: as §1

[17] = test system: THRa homodimer (NR concentration 90 nM)
Outline: as §1

[18] = test system: VDR homodimer (NR concentration 270 nM)
Outline: as §1

Sequence | PBM binding z-score [1] | PBM binding z-score [2] | PBM binding z-score [3] | PBM binding z-score [4] | PBM binding z-score [5] | PBM binding z-score [6] | PBM binding z-score [7] | PBM binding z-score [8] | PBM binding z-score [9] | PBM binding z-score [10] | PBM binding z-score [11] | PBM binding z-score [12] | PBM binding z-score [13] | PBM binding z-score [14] | PBM binding z-score [15] | PBM binding z-score [16] | PBM binding z-score [17] | PBM binding z-score [18]
CCGAGTAGGTTATGGGGCACTCAGGCAACGGTGA | 3.14 | 3.7 | -0.555 | -0.9 | 0.446 | -0.0743 | -0.0972 | 0.214 | -0.134 | 1.15 | 0.946 | 0.475 | 0.553 | -0.264 | 0.805 | 0.385 | 0.0948 | 0.0125
GGAACGAGGGCATTCGTGTTGATAGCATGGCGAT | 3.27 | 2.25 | -0.566 | -0.299 | 0.242 | 0.774 | 0.237 | 0.37 | -0.471 | 1.62 | 0.43 | 0.848 | 1.23 | 3.26 | 0.575 | 0.978 | -0.391 | 1.87
ATCGGAAGGTCGAAGGTGAGTATACCCACCCGAA | -0.338 | 1.53 | 0.343 | -0.28 | 1.26 | 1.65 | 0.401 | 2.34 | -0.118 | 2.55 | 1.44 | 2.82 | 2.27 | 0.152 | 3.19 | 1.4 | -0.0912 | 0.449
TCTTGTAGATCAACAGGAGGTTAGGAAAGATCGA | 1.53 | 0.599 | 0.272 | 0.48 | -0.426 | 0.183 | -0.275 | 0.125 | 0.162 | 0.117 | 0.164 | 0.361 | 0.196 | 0.233 | 0.348 | 0.437 | -0.828 | -0.458
CCTGCTAGGTCATAGTCAGCTAATCTACAGTATG | 3.96 | 3.31 | 0.51 | 0.574 | 1.15 | 1.16 | -0.0222 | 1.73 | 0.243 | 3.54 | 2.32 | 3.3 | 3.57 | 2.08 | 2.13 | 2.62 | 0.766 | 0.519
TCTTGTAGATCAACAGAAGGTTAAGAAAGATCGA | 2.05 | 0.787 | 0.882 | 0.062 | -0.0281 | 0.812 | 0.0567 | 0.954 | -0.338 | 0.701 | 0.688 | 0.942 | 0.329 | 0.67 | 1.02 | 0.733 | -0.701 | -0.188
TCTTGTAGATCAATCGAGGTTAAGAAAGTGCGCT | 1.91 | 1.31 | 0.666 | 0.595 | 0.306 | 2.74 | 0.235 | 1.75 | 0.262 | 0.661 | 0.899 | 0.6 | 0.164 | 0.612 | 1.01 | 3.5 | 0.268 | 0.299
GCAGATAGGTAATACAAGGTGAAAGTCCGATTGT | 0.315 | 0.869 | 0.607 | 0.154 | 0.298 | 0.645 | 0.172 | 0.91 | 0.423 | 0.412 | 0.807 | 0.57 | 0.471 | -0.0602 | 0.646 | 4.12 | 0.853 | 0.0811
CTCGAAAGGTCGTGCTCTGGTGAGTATACCAAAC | 1.12 | 1.7 | 0.0542 | 0.48 | 1.41 | 2.92 | -0.238 | 3.6 | 0.169 | 3.86 | 2.73 | 4.35 | 3.14 | 2.01 | 4.69 | 2.61 | 0.441 | 0.997
CAAACTAGGTCACGAAAGCTCAAAGTCGAATGAC | 8.36 | 8.78 | 1.59 | 1.7 | 2.09 | 2.01 | -0.0695 | 2.59 | 0.726 | 4.42 | 3.1 | 4.61 | 5.69 | 1.74 | 3.99 | 3.28 | 1.48 | 0.544
TGAATGAGGTTATAAGATCAAGGAACGTTGCAAA | 1.04 | 1.84 | 0.592 | 0.326 | 0.811 | 0.776 | -0.0343 | 1.37 | 0.338 | 1.18 | 0.308 | 1.58 | 0.824 | 0.325 | 2.15 | 1.84 | 0.279 | 0.367
GCTATTAGTTGAAAGGGCAACCGGATGATTCTCG | 0.432 | 0.892 | 0.0968 | -0.308 | 1.33 | 0.775 | 0.0713 | 1.37 | 1.05 | 2.1 | 2.11 | 1.41 | 1.33 | 0.824 | 1.22 | 0.688 | -0.119 | 0.228
CGTCCAAGGTTAGAGAGGTCAGTGAATGCCGAGT | 0.939 | 1.57 | -1.21 | -1.38 | 2.67 | 4.07 | 7.59 | 3.61 | 1.11 | 3.66 | 4.23 | 3.53 | 4.13 | 1.67 | 3.43 | 3.22 | 1.3 | 3.15
CAAACTAGGTCAAGACGTCAAAGTCCGCTTCCCG | 7.92 | 8.15 | 1.87 | 1.07 | 1.86 | 1.24 | -0.0732 | 2.5 | 0.685 | 3.97 | 3.2 | 4.09 | 4.74 | 1.65 | 3 | 2.68 | 0.895 | 0.581
